Hit rate of the full screen: of about 330,000 compounds, about 4,600 (1.4%) were called active. Only a selection was taken, and actives are over-represented in it overall. A number with no mark means an inactive call.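 Rule for the calls: active = inhibition of 40% or more at the single tested concentration; inactive = the rest.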

This assay in a line: growth inhibitors of isogenic TIM10 control yeast, primary screen, counter-screen for tim10-1 yeast inhibitor project, luminescence, uHTS (AID 463195).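 Note: wild-type TIM10 isogenic control strain grown at permissive 25 °C; 0% = DMSO yeast wells and 100% = minimal medium wells without yeast.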 The conditions noted are these: S. cerevisiae TIM10 strain growth, BacTiter-Glo luminescence, 24 h; at 10 µM; stronger effect = higher value.
Regarding `CN(CC(=O)Nc1ccc(Cl)cc1)C(=O)CNC(=O)c1ccc2ccccc2c1`, the inhibition was -7.81%.
Under `COc1ccc(CNc2ncnc3ccccc23)cc1` stands 2.62%; under `CN(C)CCCN(C(=O)c1ccc(S(=O)(=O)N2CCCCCC2)cc1)c1nc2cc3c(cc2s1)OCCO3`, 11.4%.
Take `COc1ccc(/C(N)=N/OC(=O)Cc2ccccc2)cc1`: the inhibition was 21.6%.
Under `Cc1cc(N2CCCC2)ccc1NC(=O)COc1ccc(Cl)cc1` stands 4.1%; under `O=c1oc2ccccc2cc1-c1csc(Nc2ccc(O)cc2)n1`, 43.9% (active); under `Cc1nc(NNC(=O)c2ccccc2)cc(-c2ccccc2)n1`, 10.7%.
Take `CCN(CC)C(=O)[C@H]1C[C@H](CC(=O)NCC23CC4CC(CC(C4)C2)C3)C(=O)N2CCc3c([nH]c4cc(CCC(=O)N(C)C)ccc34)[C@]12C`: the inhibition is 6.94%.
Turning to `CCN(CC(=O)NC(C)C)C(=O)CCNC(=O)c1ccc(Cl)cc1`, the inhibition is 10.6%.
Take `COc1ccc(CNC(=O)C2CCN(C(=O)c3ccco3)CC2)cc1`: the inhibition was 6.55%.
In the case of `O=[N+]([O-])c1ccc2c(c1)Nc1nc3ccccc3nc1N2` it was 79.8% (active); in that of `CS(=O)(=O)c1sc2nc(-c3ccccc3)cc(-c3ccccc3)c2c1N`, 46.7% (active).
Consider `O=C(/C=C/c1c(F)cccc1Cl)Nc1nn[nH]n1`, for which the inhibition was 0.073%.
Under `COCC1CCCN(Cc2cn[nH]c2-c2cc3ccccc3o2)C1` (stereo not given) stands -1.56%; under `COc1cc(/C=N/NC(=O)c2ccccc2)ccc1OS(=O)(=O)c1ccccc1`, 43.1% (active); under `COCCNc1nc(-n2nc(C)cc2C)nc2sc3c(c12)CCCC3`, 26.3%.
In the case of `CN(c1cccc(NC(=O)c2ccc(CN3CCc4ccccc4C3)cc2)c1)S(C)(=O)=O` it was -4.01%; in that of `Cc1ccc(S(=O)(=O)n2nc(OC(=O)C(C)(C)C)cc2N)cc1`, 17.1%; in that of `O=C(N/N=C/c1cccc(Br)c1)c1ccc(N2CCCC2=O)cc1`, 12%.
In the case of `O=C(Nc1ccc(Br)cn1)c1ccc([N+](=O)[O-])o1` it was 57.3% (active); in that of `CCOC(=O)[C@@H]1[C@H]2COc3ccc(Br)cc3[C@H]2N2C(=O)N(c3ccc(C)cc3)C(=O)[C@@]12C`, 13.9%.
For `COc1ccc(CCNCC(O)Cn2ccc3ccccc32)cc1OC` (stereo not given), the inhibition was -8.76%.
In the case of `NS(=O)(=O)c1ccc(CCNC(=O)CCCn2c(SCC(=O)N3CCCC3)nc3ccsc3c2=O)cc1` it was -3.82%; in that of `O=C(Nc1cccc(-c2nc3ncccc3o2)c1)c1ccco1`, 12.8%.
On to `O=C(Nc1nnc(CCOCCOCCc2nnc(NC(=O)c3ccco3)s2)s1)c1ccco1`, for which the inhibition was -7.13%.
Under `O=[N+]([O-])c1cccc2ncccc12` stands -18%; under `CCOC(=O)c1c(NC(=O)CNC2CCCc3ccccc32)sc(C(N)=O)c1C` (stereo not given), -2.7%; under `CC1CCCCC1NC(=O)/C(C#N)=C/C=C/c1ccccc1[N+](=O)[O-]` (stereo not given), 47.3% (active).
Under `COc1cc(NC(=O)COC(=O)c2ccc([N+](=O)[O-])s2)cc(OC)c1OC` stands 32.6%.
Under `O=C(Nc1ccncc1)c1cc2ccccc2o1` stands -3.62%; under `COc1ccccc1N1CCN(S(=O)(=O)c2ccc3c(c2)NC(=O)CS3)CC1`, 12.3%; under `O=C(Nc1nc(-c2ccco2)c(-c2ccco2)s1)c1ccco1`, 40.3% (active).
As for `Cc1ccc(Nc2nc(CSc3nnc(-c4ccncc4)n3-c3ccccc3C)cs2)cc1`, the inhibition is 19.6%.
In the case of `CCCCc1cc2c(s1)CCCC/C2=N/O` it was 22.6%.
Under `Cc1ccc(N2C(=O)C3C4C=CC(CC4)C3C2=O)cc1Br` (stereo not given) stands 0.46%; under `Cc1ccc(Nc2cc(=O)n(C3CCCCC3)c(=O)[nH]2)cc1C`, 4.8%.
Under `O=C(NCc1ccc(Cl)cc1)NCc1ccc(Cl)cc1` stands -12.6%; under `Cc1cc(C)n(C(=O)c2ccc(S(=O)(=O)N3CCCC3)cc2)n1`, 3.81%.
For the molecule `c1ccc(-c2ccnc3nc(-n4cccc4)nn23)cc1`, the inhibition is 14.7%.
Under `O=C(NCc1ccco1)c1cc2sccc2n1Cc1ccc(F)cc1` stands 46.4% (active); under `CCN(CC)S(=O)(=O)N1CCC(C(=O)NC(C)CCc2ccccc2)CC1` (stereo not given), -3.42%.
Under `CCC(C)Cn1c(O)cc2nn(-c3nc4ccccc4s3)c(=O)c-2c1C` (stereo not given) stands -6.61%; under `CSc1ccc(C(=O)C2CCCN(C(=O)c3ccc(C)nc3)C2)cc1` (stereo not given), -8.56%; under `N=c1n(Cc2ccc(Cl)cc2)c2ccccc2n1CC(O)c1ccco1` (stereo not given), 4.4%.
Under `O=C(/C=C/c1ccc(Cl)c([N+](=O)[O-])c1)c1cccnc1` stands 73.9% (active); under `COc1ccc(NC(=O)COc2ccc(C(=O)c3ccc(F)cc3)cc2)cc1S(N)(=O)=O`, 7.33%.
Consider `CS/C(=C\[N+](=O)[O-])Nc1ccc(C)cc1`, for which the inhibition is 30%.
In the case of `O=C(Nc1ccc2c(c1)OCCO2)C1CCCN(c2ncccn2)C1` (stereo not given) it was -4.49%.
With `O=C(NCc1ccc2c(c1)OCO2)c1sccc1Br`, the inhibition is 9.81%.
In the case of `COc1ccc(OCC(=O)Nc2ccc(NC(=O)c3ccco3)c(C)c2)cc1` it was -13.8%.
Take `N#Cc1ccccc1NC(=O)COc1c(Br)cc(Br)c2cccnc12`: the inhibition was 13.8%.
For `O=C(Nc1ccc(Cl)cc1)OCc1cc(-c2ccccc2)on1`, the inhibition was 6.71%.
In the case of `CC(C)NC(=O)c1ccc(Cl)cc1Cl` it was -6.27%; in that of `COc1ccc2c(c1OC)C(=O)N(c1ccc(O)cc1)C2`, -21.6%; in that of `O=C(NCc1ccccc1)C(c1ccco1)N(C(=O)c1csnn1)c1ccccc1F` (stereo not given), 5.22%.
In the case of `O=C(Nc1cccc(-n2cnnn2)c1)c1cccnc1` it was 5.34%.
In the case of `CCc1ccc(S(=O)(=O)N/N=C\c2ccc([N+](=O)[O-])o2)cc1` it was 14.1%; in that of `C=CC[C@H](CC(=O)N(CCO)Cc1ccccc1)C(=O)N[C@@H](COC(=O)[C@@H](CC=C)Cc1ccc(F)cc1)Cc1ccccc1`, 5.57%; in that of `COc1cccc(NC(=O)CSc2nccn(-c3ccc4c(c3)OCCO4)c2=O)c1`, 44.8% (active).
Turning to `CSCCC(NS(=O)(=O)/C=C/c1ccccc1)C(=O)N1CCC(C)CC1` (stereo not given), the inhibition is 43.1% (active).

Values taken from PubChem BioAssay AID463195 (Sanford-Burnham Center for Chemical Genomics, 2010).
